Measured values from PubChem BioAssay (NCI).
This is part of a sample that, as a whole, favours compounds with a hit. Of some 83,000 tested, about 20% had one in any assay.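 Each cell line was grown in a 96-well plate and treated with one concentration of compound for 48 hours. Values below 10 were considered active.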 Values without a mark were called inactive. Activity calls are given as the source filed them.

System: HL-60(TB) leukemia
Experiment: NCI-60 one-dose screen, 48 h (100 = growth as untreated, 0 = no growth, -100 = all killed)
Conditions: 10 µM unless noted

Structure (SMILES) | growth
Nc1nccc2c1ccn2-c1ccc(NC(=O)c2ccc(N3CCOCC3)c(C(F)(F)F)c2)cc1 | -4.36% (active)
COc1ccc(/C=C\c2cc(OC)c(OC)c(OC)c2)cc1OCC(=O)Nc1ccc2nc(C)sc2c1 | -5.19% (active)
COC(=O)c1c(C)[nH]c(/C=C2\N=C(c3ccc[nH]3)C=C2OC)c1C | 4.25% (active)
COc1ccc(/C=C2\COc3ccc(O)cc3C2=O)cc1 | -33.1% (active)
COc1cc(-c2nc3cc(Cl)c(Cl)cc3[nH]2)ccc1OCC(=O)N=Nc1c(O)[nH]c2ccc(Cl)cc12 | -32.7% (active)
COc1cc2oc3cc(=O)cc4oc(-c5ccccc5)cc(c2c2c1CCC(c1ccccc1)O2)c43 (stereo unspecified) | 138%
Fc1ccc(CNc2c3ccccc3nc3ccccc23)cc1F | 34.5%
Brc1ccc(Cn2nnnc2-c2ccn(-c3ccccc3)n2)cc1 | 69.1%
Oc1ccc(-c2nc3ccccc3s2)cc1CN(Cc1ccccn1)Cc1ccccn1 | 1.27% (active)
Cc1c(C(N)=O)sc2ncn(Cc3ccccc3)c(=O)c12 | 118%
C=C1C(=O)O[C@H]2[C@H]1CCC(/C=N/c1ncc(Br)cc1N)=C\CC[C@@]1(C)O[C@@H]21 | -21.4% (active)
